# Source: ChEMBL document CHEMBL4513216, “Probing the Open Global Health Chemical Diversity Library for Multistage-Active Starting Points for Next-Generation Antimalarials” (ACS Infect Dis, 2020)
# Among all 69,000 compounds or so, about 8,600 (12%) showed an effect of 50% or more. Shown is part of a subset that was picked to be rich in strong results.
# System: Plasmodium berghei
# Test: Screen against P. berghei liver stage (PbLuc), transformed with Luciferase, at 10uM
# Format: functional, HepG2
# Settings: tested at 10 uM
row,SMILES,INHIBITION
1,Cn1ncc2cnn(CC(O)COCc3ccccc3Cl)c2c1=O (stereo not given),-30.1%
2,O=S(=O)(c1ccc2c(c1)OCCO2)N1CCC(OCc2ccccn2)C1 (stereo not given),-35.2%
3,CCNC(=O)CCN1CCC(c2cc(N3CCOCC3)nc(C)n2)CC1,38.5%
4,CC(C(=O)N1CCC(Cc2ccc(F)cc2)CC1)n1ccnc1 (stereo not given),32.8%
5,CCOc1ccc(CN2CCC(c3[nH]ncc3C)C2)cc1CO (stereo not given),14.65%
6,OCC1CCN(c2ccc(NCc3ccsc3)nc2)CC1,54.4%
7,CCc1nc2ccccc2c(=O)n1CC1(O)CCN(C(=O)C2CC2)CC1,18.3%
8,Cc1nc2ccccn2c1CN1C[C@@H](CN(C)CCO)[C@@H](CO)C1,29%
9,CC(NC(=O)NCCCN(C)S(C)(=O)=O)c1cccnc1 (stereo not given),-9.37%
10,Cc1cc(C)n(-c2ccc(CNCc3ccc(OC(C)C)cc3)cn2)n1,53.5%
11,Cc1nc(-c2ccsc2)ccc1C(=O)NCCC(=O)N1CCCC1,49.6%
12,Cc1c[nH]nc1C1CCN(C(=O)C2CCCC2)C1 (stereo not given),65.7%
13,CCN(CC)S(=O)(=O)N1CCCN(CC(=O)NC(C)C)CC1,57.2%
14,CNC(=O)c1cccc(NC(=O)c2ccnc(N(C)C)c2)c1C,53.9%
15,COCCN1CC[C@@H](O)[C@@H]1Cc1ccccc1,6.32%
16,O=C(NCc1cc[nH]n1)N1CCN(c2ncccn2)CC1,33.3%
17,Cc1ccc(C(C(=O)NC(C)(C)CN2CCCC2)N(C)C)cc1 (stereo not given),35.7%
18,Cn1ncc(NCc2cccc(COC(C)(C)C)c2)c(Cl)c1=O,80.6%
19,CN(Cc1ccc(F)c(F)c1)C(=O)CCc1nc(-c2nnc[nH]2)no1,55.4%
20,O[C@H]1CN(Cc2ccnc(N3CCCC3)n2)CC[C@@]12CCCO2,-14.2%
21,CN1CCC2(CC1)CN(C(=O)c1ccncc1)Cc1ccccc12,57.9%
22,CC(CN1CCOCC1)NC(=O)NCc1ccoc1 (stereo not given),-7.36%
23,COC(=O)C(C)(C)S(=O)(=O)c1ccc(Br)cc1,-1.15%
24,COc1ccc(S(=O)(=O)N2CCc3ccc(Cl)cc32)cc1C(=O)O,-54.6%
25,CC(C)CN1CCC(NC(=O)c2ccc(F)cc2F)CC1,31.1%
26,Cc1ccc(C(=O)O)cc1-c1cccc2c1CCNC2,15.8%
27,CC(C)C(=O)N1CCC(Cc2nccnc2Nc2ccccn2)CC1,23.4%

row,SMILES,INHIBITION
1,O=C(c1ccccn1)N1C[C@H]2CC[C@@H](C1)N(C(=O)CCc1cccs1)C2,21.8%
2,CNC(=O)[C@@]12CCO[C@@H]1CCN(S(=O)(=O)c1cccc(C)c1)C2,38.7%
3,Cn1cc(CN2CCC3(CCCN(C(=O)c4cscn4)C3)C2)cn1 (stereo not given),-68.5%
4,CN(CCCNC(=O)c1ccccc1F)CC(F)(F)F,52.3%
5,Cc1nc2c(c(NC3CC3)n1)CCN(C(=O)C1(C#N)CC1)CC2,68.4%
6,Cc1ccccc1CN1CC[C@H](c2nnc(-c3cncn3C)o2)C1,5.96%
7,COCCCS(=O)(=O)N1CCN(C(C)(C)CO)CC1,27.65%
8,CO[C@H]1CN(C(C)C)C[C@@H]1NC(=O)Nc1cccc(SC)c1,12.6%
9,Cc1oncc1C(=O)N1C[C@H]2CCCC(N(C)Cc3cccs3)[C@H]2C1 (stereo not given in full),21.6%
10,CN1CCCC2(CCN(C(=O)Cn3ncc4ccccc4c3=O)C2)C1=O (stereo not given),21.2%
11,CCc1n[nH]c(C2CN(C(=O)c3ccc(Cl)cn3)CCO2)n1 (stereo not given),25.4%
12,Cc1cc(-c2cnc(C)nc2CN(C)C(=O)c2cc(C3CC3)on2)on1,-18.9%
13,COc1ccc(CNCc2cc(Br)c3c(c2)OCO3)cc1,74.7%
14,CN(C(=O)Cc1ccc(NC(=O)NC2CC2)cc1)c1ccccc1,8.845%
15,CN(C)CCO[C@H]1CN(Cc2ccc3c(c2)OCO3)[C@@H]2COC[C@H]12,33%
16,COC(=O)[C@H](C)NC(=O)c1cnc(Cc2ccc(F)cc2)s1,51.7%
17,Cc1noc(C)c1C(=O)N1CCC(n2cccn2)CC1,19.4%
18,CCn1cnnc1CNC(=O)N1CCN(Cc2ccco2)CC1,-2.19%
19,Cc1nc(CN2CCCC(NCc3cccc4ccccc34)C2)no1 (stereo not given),-18.8%
20,O=C(CN1CCN(CCO)CC1)NCc1ccc(Cl)s1,53.8%
21,Cn1nc(C2CCN(CC(=O)NC3CC3)CC2)n(-c2ccccc2)c1=O,-21.3%
22,CCn1nc(C)cc1NC(=O)CCn1nc(C)c(Br)c1C,31.7%
23,Cc1cccc(CN2CCN(c3ncnc4[nH]ccc34)CC2CCO)n1 (stereo not given),58.1%
24,OC(c1cnn(-c2ccccc2)c1)C(F)(F)F (stereo not given),26.5%
25,CN(C)Cc1cnc2n1CCN(C(=O)Cc1ccc(F)cc1)CC2,52.6%
26,Cc1ccccc1CC(=O)N1CCOCC1c1c(C)n[nH]c1C (stereo not given),41.65%
27,COc1ncc(C2(O)CCN(Cc3cc(F)ccc3F)CC2)c(OC)n1,24.8%

row,SMILES,INHIBITION
1,Cc1cnn(CC2CCCN2Cc2nc(N)c3ccccc3n2)c1 (stereo not given),31.2%
2,CNc1cccc(CC2COCCN(C(=O)c3cnn(C)c3)C2)n1 (stereo not given),27.15%
3,CCc1nnc(CN(C)c2cc(C)nc3c(C)c(C)nn23)o1,36.7%
4,O=C(Nc1nc2c(s1)CN(S(=O)(=O)C1CC1)CC2)c1c(F)cccc1F,-45.9%
5,COCCN1CCC2(CC1)CN(C(=O)C1CC1)c1ccc(F)cc12,34.6%
6,COCc1nc(C2CCN(Cc3nccn3C)CC2)no1,-11.7%
7,Cc1cnc(CNC(=O)CCCn2cnc3ccccc3c2=O)cn1,34.6%
8,Cc1noc(C)c1CN1CCO[C@H]2CN(Cc3nccn3C)C[C@H]21,0.72%
9,CN(C)c1ncc(CN2CCC(c3nnsc3S(C)(=O)=O)CC2)cn1,51.2%
10,N#Cc1ccc(CN2CCCC3(Cc4ccccc4CNC3=O)C2)cc1 (stereo not given),43.3%
11,Cc1ccc2c(c1)C(=O)CC1(CCN(Cc3ccccc3)CC1)O2,-13.2%
12,CC(C)N(C)S(=O)(=O)c1ccc2c(c1)CCN(C(=O)c1cnccn1)C2,28.8%
13,COc1ccc(CNC(=O)N2CCN(C)[C@@H]3CS(=O)(=O)C[C@@H]32)cc1,0.891%
14,CC(C)c1nnc2n1CCN(C(=O)c1cccc(S(C)(=O)=O)c1)C2,45.7%
15,Cc1cc(CN2C[C@H](N3CCOCC3)[C@@H]3OCCC[C@@H]32)oc1C,26.4%
16,CC(C)N(Cc1cccc(Cl)c1)Cc1nc2c(cnn2C)c(=O)[nH]1,15.6%
17,O=C(CSc1ccc(Br)cc1)NS(=O)(=O)c1ccc2c(c1)OCCO2,30.55%
18,O=C(NCC(F)(F)F)C1CSCN1S(=O)(=O)c1ccccc1F (stereo not given),52.3%
19,CN1C(=O)c2ccc(NC(=O)CSc3ccc4c(c3)CCC4)cc2C1=O,11.5%
20,CC(C)c1nc(C2CCCN(C(=O)CCn3cncn3)C2)no1 (stereo not given),31.2%
21,CCc1cnc(NCC(C)Oc2cccnc2)nc1 (stereo not given),-5.19%
22,Cc1occc1C(=O)N1CCC2(CC1)CN(c1ccccn1)CCO2,14.8%
23,O=C(CN1C(=O)CCC1=O)N1CCOCC1,59.8%
24,O=C(Cc1ccccc1F)NCC1CCN(CCc2ccccc2)C1 (stereo not given),26.7%
25,NC(=O)c1cccc(CNCC=Cc2ccccc2)c1,17.1%
26,N#Cc1c2n(c3c(=O)[nH]cnc13)CCCCC2,23.5%
27,Cc1ccc(C(=O)NCc2cccnc2-n2cncn2)cc1S(C)(=O)=O,17.2%

row,SMILES,INHIBITION
1,N#CC(NC(=O)CCCOc1cccnc1)c1ccc(F)cc1F (stereo not given),66.9%
2,c1coc(-c2nc(CNCCn3cccn3)cs2)c1,21.5%
3,CCCn1nc2c(cc1=O)CN(c1ncnc3sccc13)CC2,96.2%
4,c1cc(N2CCC3(COCc4cnc(NCC5CC5)nc43)C2)ncn1 (stereo not given),31.7%
5,COc1ccc(CN(C)Cc2c(C)noc2C)c(Cl)c1OC,14.3%
6,Cc1cc(CN2CCN(C(=O)CCc3ccco3)CC2)on1,14%
7,CC(C)=CCN1CCN(Cc2cccc(C)n2)CC1CCO (stereo not given),67.4%
8,O=C(NCc1nnc2ccccn12)N1CCc2sccc2C1,-27.6%
9,CCCn1nc2c(cc1=O)CN(CCCS(N)(=O)=O)CC2,47.6%
10,CCCc1n[nH]c(C2CN(C(=O)CCCn3ccnc3)CCO2)n1 (stereo not given),-18.9%
11,O=C1NC[C@H]2CN(Cc3ccnc4ccccc34)CCN12,-12.1%
12,CC(C)n1cnc2c1C(C(=O)NCCC#N)N(Cc1ccccc1)CC2 (stereo not given),15.1%
13,COCCNC(=O)[C@H]1CN(Cc2cccs2)C[C@H]2OCC[C@@H]12,43.9%
14,CCN1CCC(NC(=O)CN2CCCC2Cn2cccn2)CC1 (stereo not given),19%
15,COc1ccc(C(=O)N2CCOCC(CO)C2)cc1N1CCOCC1 (stereo not given),49.9%
16,CCCn1cc(NC(=O)NCC2CCS(=O)(=O)C2)nn1 (stereo not given),16.6%
17,Oc1cc(CN2CCC(O)(Cn3ccnc3)CC2)nc2c(Cl)cccc12,27.6%
18,COc1ccc(N2CCNC(C(N)=O)C2)cc1 (stereo not given),7.19%
19,CCNC(=O)C1CN(Cc2c(-c3cc(C)on3)nn(C)c2Cl)CCO1 (stereo not given),43%
20,CCc1nc(C)c(C(=O)N2C[C@@H](C(=O)O)[C@H](C3CC3)C2)s1,63%
21,Cc1ncc(-c2ccnc(N3CCN(C)CC3)n2)c(-c2cccnc2)n1,21.9%
22,Cc1nnsc1C(=O)N1C[C@@H]2CC[C@H]1CN(c1cnccn1)C2,4.35%
23,CC(C)CCn1[nH]c(CNc2ccc(Cl)cc2)nc1=O,40%
24,COc1ccccc1C(O)CNC(=O)Nc1cccnc1OC (stereo not given),-13.5%
